# In the supplement of paper PMC4840960:
# System: E18 rat cortical neuron-glia co-culture
# Assay: myelination (MBP fiber length per Olig2+ nucleus), % of 1 µM DAPT response (DMSO = 0) (% of DAPT); higher = more myelination, active = 50 or more
# Conditions: 5 µM; treatment time: 8 days (DIV5-DIV13)
# Method in brief: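 Library compounds at 1 or 5 µM in myelination medium were applied from DIV5 to DIV13 to papain-dissociated E18 rat cortical co-cultures seeded at 20,000 cells/well on poly-d-lysine/laminin 96-well plates. Fixed cells (4 % paraformaldehyde) were immunostained for MBP and Olig2 with DAPI, and four 10X fields were analysed in each duplicate well. Continuous straight MBP fiber length per Olig2+ nucleus was set to 0 for 0.1 % DMSO and to 100 for a 1 µM positive control.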
row,Structure (SMILES),myelination
1,CC(=O)O[C@H]1C[C@@H]2CC[C@@H]3[C@H](CC[C@@]4(C)[C@H]3C[C@H]([N+]3(C)CCCCC3)[C@@H]4OC(C)=O)[C@@]2(C)C[C@@H]1N1CCCCC1 [Vecuronium Bromide],-9.35 (inactive)
2,NC1CCN(c2nc3c(cc2F)c(=O)c(C(=O)O)cn3-c2ccc(F)cc2F)C1 (stereo unspecified) [Tosufloxacin],-14.4 (inactive)
3,CC(=O)CC(c1ccccc1)c1c(O)c2ccccc2oc1=O (stereo unspecified) [Warfarin],-6.48 (inactive)
4,NS(=O)(=O)c1cc(C(=O)O)c(NCc2ccco2)cc1Cl [Furosemide],-6.31 (inactive)
5,COc1ccc(CC2c3cc(OC)c(OC)cc3CC[N+]2(C)CCC(=O)OCCCCCOC(=O)CC[N+]2(C)CCc3cc(OC)c(OC)cc3C2Cc2ccc(OC)c(OC)c2)cc1OC (stereo unspecified) [Atracurium],63.1
6,CC(c1cc2ccccc2s1)N(O)C(N)=O (stereo unspecified) [Zileuton],-19.1 (inactive)
